Laboratory results reported in paper PMC8222333, “AsCas12a ultra nuclease facilitates the rapid generation of therapeutic cell medicines”.
Substitutions are numbered along the chain they refer to.

B1: AACG (dsDNA)
DNA 1: GCTATCTAGTGCTCAGTACGCACTGAACGAGGAAACTTCTGGCAGGACCAGGTCATGAGATCGGAAGAGCACACGTCTGAACTCCAGTCA
DNA 2: TGACTGGAGTTCAGACGTGTGCTCTTCCGATCTCATGACCTGGTCCTGCCAGAAGTTTCCTCGTTCAGTGCGTACTGAGCACTAGATAGC
RNA: AAUUUCUACUCUUGUAGAUAGGAAACUUCUGGCAGGACC
B2: AGAG (dsDNA)
DNA 1: B1 DNA 1 with A27G, C28A
DNA 2: B1 DNA 2 with G63T, T64C
RNA: B1 RNA
B3: AGAT (dsDNA)
DNA 1: B1 DNA 1 with A27G, C28A, G29T
DNA 2: B1 DNA 2 with C62A, G63T, T64C
RNA: B1 RNA
B4: ACAC (dsDNA)
DNA 1: B1 DNA 1 with A27C, C28A, G29C
DNA 2: B1 DNA 2 with C62G, G63T, T64G
RNA: B1 RNA
B5: AAGG (dsDNA)
DNA 1: B1 DNA 1 with C28G
DNA 2: B1 DNA 2 with G63C
RNA: B1 RNA
B6: ACCC (dsDNA)
DNA 1: B1 DNA 1 with A27C, G29C
DNA 2: B1 DNA 2 with C62G, T64G
RNA: B1 RNA
B7: AGAC (dsDNA)
DNA 1: B1 DNA 1 with A27G, C28A, G29C
DNA 2: B1 DNA 2 with C62G, G63T, T64C
RNA: B1 RNA
B8: AGCA (dsDNA)
DNA 1: B1 DNA 1 with A27G, G29A
DNA 2: B1 DNA 2 with C62T, T64C
RNA: B1 RNA
B9: ACGA (dsDNA)
DNA 1: B1 DNA 1 with A27C, C28G, G29A
DNA 2: B1 DNA 2 with C62T, G63C, T64G
RNA: B1 RNA
B10: ACAA (dsDNA)
DNA 1: B1 DNA 1 with A27C, C28A, G29A
DNA 2: B1 DNA 2 with C62T, G63T, T64G
RNA: B1 RNA
B11: ACGG (dsDNA)
DNA 1: B1 DNA 1 with A27C, C28G
DNA 2: B1 DNA 2 with G63C, T64G
RNA: B1 RNA
B12: ACAG (dsDNA)
DNA 1: B1 DNA 1 with A27C, C28A
DNA 2: B1 DNA 2 with G63T, T64G
RNA: B1 RNA
B13: ACCG (dsDNA)
DNA 1: B1 DNA 1 with A27C
DNA 2: B1 DNA 2 with T64G
RNA: B1 RNA
B14: AACT (dsDNA)
DNA 1: B1 DNA 1 with G29T
DNA 2: B1 DNA 2 with C62A
RNA: B1 RNA
B15: ACGT (dsDNA)
DNA 1: B1 DNA 1 with A27C, C28G, G29T
DNA 2: B1 DNA 2 with C62A, G63C, T64G
RNA: B1 RNA
B16: AAGT (dsDNA)
DNA 1: B1 DNA 1 with C28G, G29T
DNA 2: B1 DNA 2 with C62A, G63C
RNA: B1 RNA
B17: AAGA (dsDNA)
DNA 1: B1 DNA 1 with C28G, G29A
DNA 2: B1 DNA 2 with C62T, G63C
RNA: B1 RNA

How the values were obtained:
Assay in all cases: Spec-seq (native PAGE EMSA with sequencing of bound and unbound); 25 mM Tris-HCl pH 7.4, 150 mM KCl, 5 mM MgCl2, 10% glycerol, 1 mM DTT, 40 ng/uL salmon sperm DNA; 400 nM Cas12a, 480 nM crRNA, 50 nM library, 37 C 1 h; native PAGE at room temperature; high values mean tight binding
Conditions in all cases: protein: recombinant
dAsCas12a S542R = dAsCas12a S542R (Acidaminococcus sp., UniProt U2UMQ6 1-1307, S542R;D908A;E993A;D1235A)
d-enCas12a = d-enCas12a (Acidaminococcus sp., UniProt U2UMQ6 1-1307, E174R;S542R;K548R;D908A;E993A;D1235A)
d-enCas12a-Ultra = d-enCas12a-Ultra (Acidaminococcus sp., UniProt U2UMQ6 1-1307, E174R;S542R;K548R;M537R;F870L;D908A;E993A;D1235A)
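Also: relative affinity from the bound to unbound sequence frequency ratio in Spec-seq.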

Row | Binder | binding signal (dAsCas12a S542R) | binding signal (d-enCas12a) | binding signal (d-enCas12a-Ultra)
1 | B1 | -8.29 lnKA | -4.8 lnKA | -2.04 lnKA
2 | B2 | -8.48 lnKA | -5.79 lnKA | -3.32 lnKA
3 | B3 | -8.54 lnKA | -5.75 lnKA | -3.47 lnKA
4 | B4 | -8.48 lnKA | -5.72 lnKA | -3.38 lnKA
5 | B5 | -8.67 lnKA | -5.8 lnKA | -3.49 lnKA
6 | B6 | -5.2 lnKA | -2.44 lnKA | -0.482 lnKA
7 | B7 | -8.52 lnKA | -5.69 lnKA | -3.24 lnKA
8 | B8 | -8.4 lnKA | -3.23 lnKA | -0.786 lnKA
9 | B9 | -8.68 lnKA | -5.84 lnKA | -3.39 lnKA
10 | B10 | -8.6 lnKA | -5.98 lnKA | -3.44 lnKA
11 | B11 | -8.37 lnKA | -6.05 lnKA | -3.43 lnKA
12 | B12 | -8.64 lnKA | -5.79 lnKA | -3.45 lnKA
13 | B13 | -6.71 lnKA | -4.92 lnKA | -1.45 lnKA
14 | B14 | -8.54 lnKA | -4.69 lnKA | -1.81 lnKA
15 | B15 | -8.74 lnKA | -5.85 lnKA | -3.49 lnKA
16 | B16 | -8.46 lnKA | -5.71 lnKA | -3.41 lnKA
17 | B17 | -8.52 lnKA | -5.74 lnKA | -3.38 lnKA
